RXFP1 antagonist – antagonists of human relaxin receptor RXFP1; Q9HBX9; HEK293-RXFP1, relaxin-stimulated cAMP HTRF, 30 min; stronger effect = lower value; activity change, negative = inhibition, % at 57.5 µM; hit rate 0.59% among 350,000; AID 1259400;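 active = activity change of -60% or lower, but not beyond a set lower limit; inconclusive = change between -60% and -40%, or beyond the set limit; inactive = change above -40%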
Target sequence (Q9HBX9 whole entry, looked up): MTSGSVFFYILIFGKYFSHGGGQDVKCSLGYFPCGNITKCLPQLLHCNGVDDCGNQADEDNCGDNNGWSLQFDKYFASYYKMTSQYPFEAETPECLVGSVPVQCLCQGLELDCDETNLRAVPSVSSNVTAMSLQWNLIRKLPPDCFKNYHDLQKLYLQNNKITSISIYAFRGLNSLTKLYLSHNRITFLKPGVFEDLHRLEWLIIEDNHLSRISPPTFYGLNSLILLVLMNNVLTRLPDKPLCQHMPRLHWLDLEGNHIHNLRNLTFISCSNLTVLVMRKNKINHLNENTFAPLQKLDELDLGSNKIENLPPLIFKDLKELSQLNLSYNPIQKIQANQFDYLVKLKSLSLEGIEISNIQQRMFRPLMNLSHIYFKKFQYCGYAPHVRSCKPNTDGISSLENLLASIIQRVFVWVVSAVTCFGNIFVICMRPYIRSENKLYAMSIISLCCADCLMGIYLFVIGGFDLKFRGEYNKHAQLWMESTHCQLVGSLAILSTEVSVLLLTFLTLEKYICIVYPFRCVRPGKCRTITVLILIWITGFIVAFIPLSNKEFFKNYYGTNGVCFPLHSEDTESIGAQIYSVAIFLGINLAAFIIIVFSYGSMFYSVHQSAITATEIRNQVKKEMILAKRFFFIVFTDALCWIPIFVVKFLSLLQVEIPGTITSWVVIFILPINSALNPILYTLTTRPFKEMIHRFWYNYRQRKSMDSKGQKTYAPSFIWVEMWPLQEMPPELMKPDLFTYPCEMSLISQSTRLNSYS
Coupling enz – counter-screen for Giardia aldolase inhibitors: coupling enzyme system. hit rate 0.67% among 290,000. coupling enzyme system counterscreen, AmpLite Red fluorescence. activity change, negative = inhibition, % at 58.2 µM, hits read low. AID 2472; in the data active = activity change below about -30%
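Counterscreen of the coupled detection system alone, without aldolase: glyceraldehyde-3-phosphate coupling enzymes plus AmpLite Red readout. Compounds at 57.5 uM final, 10 min RT preincubation, 20 min RT reaction, fluorescence 525/598 nm.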
Giardia killer – Giardia lamblia killing. Giardia lamblia trophozoite viability. activity change, % at 7.66 µM, hits read low. hit rate 0.15% among 340,000; in the data active = activity change below about -80%; inconclusive = between about -30% and that limit;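 note: parasites exposed to compound for two days anaerobically before the ATP read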
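Media and compound were dispensed first, then trophozoites at 100 cells/well; plates sat 48 hrs at 37 deg C without oxygen before ATP luminescence reagent was added and read after 15-30 min at room temperature.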
gsp antag – antagonists of gsp mutant (McCune-Albright syndrome) | gsp-mutant cells, cAMP HTRF, 30 min | Potency, µM (titrated, usually from 76.9 µM), hits mostly inhibitors | hit rate 0.4% among 340,000; calls by dose curve; cell line not stated here;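 note: intracellular cAMP measured with PDE inhibitor Ro 20-1724 present during compound exposure; nearly all actives have a fitted effect of over 65% in size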
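Measurement of cellular cAMP by homogeneous time-resolved fluorescence following a 30 min compound exposure at 37C. The PDE inhibitor […] was present throughout; the assay buffer was DPBS with 0.05% BSA and 0.005% Tween 20.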
RXFP1 ag – RXFP1 (human) receptor agonism. hit rate 0.3% among 370,000. HEK293T-RXFP1 cAMP TR-FRET, 30 min; response scale: percent of porcine relaxin response, buffer zero. Q9HBX9. AID 2676. Potency, µM (series often up to 57.5 µM), most hits filed as activators; active = well fitted activation curve with a large enough effect; inconclusive = small, poorly fitted or top-dose-only effect; note: nearly all actives have a fitted effect of over 60% in size
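cAMP rise read by TR-FRET after 30 min, 37C compound exposure (up to 58 uM) in RXFP1-transfected HEK293 cells with Ro 20174 present. EC50 from Hill-equation fits, with 29 nM porcine relaxin as 100% and buffer as basal.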
gsp agonist – gsp mutant agonism. gsp mutant cells, cAMP HTRF, 30 min. Potency, µM (series often up to 76.9 µM), actives largely listed as activators. hit rate 0.13% among 340,000. AID 624287; active = well fitted activation curve with a large enough effect; inconclusive = small, poorly fitted or top-dose-only effect, or another doubt; inactive = no such curve, though single readings can be large or run the other way; cell line not stated here;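 note: phosphodiesterase inhibitor Ro 20-1724 added with compounds to block cAMP breakdown; nearly all actives have a fitted effect of over 60% in size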
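Cells stably selected in G418 were plated at 2000/well, grown 16-24 hr, then given compounds in DMSO with the PDE inhibitor […] (300 uM solution added) for 30 min at 37C; cAMP was read by HTRF.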
Large screens that a line does not name were inactive; ! = not active in a repeat. Most compounds without a hit are left out; they make up all but 1.6% or so of the library.

Cn1cc(S(=O)(=O)N2CCCC2)cc1C(=O)NCc1ccccc1Cl	RXFP1 antagonist -73
O=C(CCCCn1c(=S)[nH]c2ccsc2c1=O)NCc1ccco1	RXFP1 antagonist -81
CCC(=O)N(c1ccc(C(=O)O)cc1)c1nc(-c2ccc(OC)cc2)c(C)s1	gsp antag 25µM, gsp agonist inconclusive
Cc1ccc(C)c(N2CCN(C(=O)C3CCCN(c4ncnc5c4nc4n5CCCCC4)C3)CC2)c1 (stereo not given)	RXFP1 antagonist -83, gsp antag inconclusive
COC(=O)c1cc(Br)c(=O)n(CCc2ccccc2)c1	none
O=C(c1ccc(CS(=O)Cc2ccccc2Cl)o1)N1CCN(c2cccc(Cl)c2)CC1 (stereo not given)	gsp antag 32µM
COc1cc(=O)n(C)c2cc(N(C)C)ccc12	Coupling enz -31.2
O=c1c2ccccc2sn1-c1cc(S(=O)(=O)N2CCOCC2)ccc1N1CCCC1	RXFP1 antagonist -62, gsp antag inconclusive, gsp agonist inconclusive
CCn1c(C(=O)O)c(S(=O)(=O)c2ccc(Cl)cc2)c2ccccc21	gsp agonist inconclusive
COC(=O)c1ccc(S(=O)(=O)NC(C)(C)C)n1C	none
Cc1cccc(OC(C)C(=O)N2CCC(c3nc4ccccc4o3)CC2)c1C (stereo not given)	RXFP1 antagonist -63 (no result: Coupling enz, Giardia killer, gsp antag, gsp agonist)
COCCCn1c(C(=O)NCCC2=CCCCC2)cc2c(=O)n3ccccc3nc21	gsp agonist 7.08µM (no result: Coupling enz)
CC(NCC(O)COc1ccc2ccccc2c1)c1ccccc1 (stereo not given)	RXFP1 antagonist -87.4, gsp agonist inconclusive
O=C(CCn1nnc2ccccc21)Nc1nnc(Cc2ccccc2)s1	gsp antag 32µM, gsp agonist inconclusive
O=C(CCCCCn1c(=S)[nH]c2ccccc2c1=O)NCc1ccc2c(c1)OCO2	RXFP1 antagonist -62
CCn1c(SCC(=O)Nc2sc3c(c2C#N)CCCC3)nnc1-c1ccco1	Coupling enz -40
CCC(C(=O)NCCc1ccc(SC)cc1)n1nc(C)c2c(C)n(-c3ccc(C)cc3)nc2c1=O (stereo not given)	none (no result: Coupling enz, Giardia killer, gsp antag, gsp agonist)
COCc1cc(C)nc2sc3c(c12)NC(c1ccc(O)cc1)N(c1ccc(C)cc1)C3=O (stereo not given)	none (no result: Coupling enz, Giardia killer, gsp antag, gsp agonist)
O=[N+]([O-])c1cccc(/C=C/c2nc[nH]c2[N+](=O)[O-])c1	Giardia killer -81
CC(=NNC(=S)N1CCN(c2ccccn2)CC1)c1nccs1	gsp agonist inconclusive (no result: Coupling enz, RXFP1 ag)
Cc1ccnc(N2C(=O)CSC2c2ccc(Cl)cc2)c1 (stereo not given)	none
Cc1ccc(NC(=O)C2=C(c3ccccc3)S(=O)(=O)CCS2(=O)=O)cc1	RXFP1 antagonist inconclusive, gsp antag 28µM
Cc1ccc(C)c(NC(=O)CCN2C(=O)c3ccccc3Sc3ncccc32)c1	none (no result: Coupling enz, Giardia killer, gsp antag, gsp agonist)
Cc1cc(C)n2c(SCC(=O)N(C)C3CCCCC3)nnc2n1	none
COc1ccc(NC(=O)/C(Cl)=C(/Cl)S(=O)Cc2ccccc2Cl)cn1 (stereo not given)	RXFP1 antagonist -118
COc1ccc(C(=O)c2coc(-c3ccccc3C(=O)O)c2C(=O)O)cc1	none (no result: RXFP1 antagonist)
Cn1cc(-c2nc3cnc(N4CCNCC4)nc3n(Cc3ccc(F)cc3)c2=O)c2ccccc21	none (no result: RXFP1 antagonist, Giardia killer, gsp antag, RXFP1 ag, gsp agonist)
COc1cc(NC(=O)CNC(c2ccccc2)c2ccccc2)cc(OC)c1OC	none
Cc1c(N)cc(N)cc1C(=O)O	Coupling enz -35
CC(=O)N1C(=O)/C(=C2\SC(=S)N(c3c(C)n(C)n(-c4ccccc4)c3=O)C2=O)c2ccccc21	Coupling enz -40
COc1ccccc1NC1=C(N2CCCCC2)C(=O)c2ccccc2C1=O	Coupling enz -50.8
CCCCN(CCCNC(=O)CN1N=C(c2ccc(C)cc2)CCC1=O)c1ccccc1	none (no result: Coupling enz, Giardia killer, gsp antag, gsp agonist)
COc1cc(NC(=O)C(=O)NCCN(C)C)c(OC)cc1Cl	RXFP1 antagonist -69, Giardia killer inconclusive
COc1ccc(CCNC(=O)c2nc(-c3ccc(Cl)cc3)n3c2CCCCC3)c(OC)c1	none (no result: Coupling enz, Giardia killer, gsp antag, gsp agonist)
CCC(=O)C1=C(N2CCCC2)CC(C)(C)CC1=O	none
O=C(/C=C/c1ccc(O)cc1)c1ccccc1	gsp agonist inconclusive
CN1CC(C(=O)O)Cc2c1ccc1ccccc21 (stereo not given)	Coupling enz -46.2
Cc1c(Br)cc(C(=O)O)c(C)c1C	none
COc1ccc2[nH]c3c(NCCC4=CCCCC4)ncnc3c2c1	RXFP1 antagonist -71, gsp antag 28µM
CCN(CCN(C)C)C(=O)c1ccc2c(c1NCCO)C(=O)c1ccccc1C2=O	Coupling enz -37.3, gsp antag inconclusive
CN(C)CCNc1ccc2ncn3c4ccc(O)cc4c(=O)c1c23	gsp antag inconclusive, gsp agonist 14µM (no result: Coupling enz, RXFP1 ag)
C[C@@H](NC(=O)/C(C#N)=C/c1ccc(O)c(O)c1)c1ccccc1	none (no result: RXFP1 antagonist, gsp agonist)
CN(CC(=O)Nc1ccc(F)cc1)C(=O)COC(=O)c1cccc(N(C)C)c1	gsp agonist 25µM (no result: Coupling enz)
CC(C)CN=Cc1c(O)c([N+](=O)[O-])cc2oc3c(c12)CCCC3	Coupling enz -32
CC(C)CC(=O)n1sc(NC(=O)c2ccccc2)nc1=O	Giardia killer inconclusive, gsp antag 28µM
CC1=CC(C)(C)Nc2ccc(OC(=O)CN3C(=O)c4ccccc4C3=O)cc21	none
O=C1C=CC(=O)C(C2=C3C(=O)N(CCc4ccccc4)CC(=O)N3CCC2)=C1	Coupling enz -55
CCc1ccc2[nH]c(=O)c(CN(CCN(CC)CC)C(=S)NCc3ccco3)cc2c1	none
O=C(N/N=C\c1ccc([N+](=O)[O-])s1)c1cncc(Br)c1	Giardia killer inconclusive
Cc1ccc(NC2=C(N3CCCCC3)C(=O)c3ccccc3C2=O)cc1	Coupling enz -45.4
COc1ccc(C(=O)c2c(C(F)(F)F)oc3c2C(=O)c2ccccc2C3=O)cc1	Coupling enz -43
C(=N\Nc1nc(Nc2ccccc2)nc(Nc2ccccc2)n1)/c1ccncc1	RXFP1 antagonist -60.9
O=C(CSc1nnc(-c2ccco2)c(-c2ccco2)n1)c1ccccc1	RXFP1 antagonist -97
CCOc1ccccc1-c1nnc2n1N=C(c1ccc(OC)c(OC)c1)CS2	none (no result: RXFP1 antagonist, Giardia killer, gsp antag, RXFP1 ag, gsp agonist)
CCCNC(=O)Nc1cc(OCC)c(N2CCOCC2)cc1OCC	Coupling enz -53
CN(CCO)c1nc(-c2cccs2)nc2ccccc12	none (no result: RXFP1 antagonist, Coupling enz, gsp antag, RXFP1 ag, gsp agonist)
O=C(NC1CCCC1)c1ccccc1OCc1ccccc1	RXFP1 antagonist -82
Cc1c(N2C(=O)/C(=C3/C(=O)N(C)c4ccccc43)SC2=S)c(=O)n(-c2ccccc2)n1C	none
